Among the data in PubChem BioAssay (NCI) are growth values, retold here.

The panel holds about 83,000 compounds, 20% with a hit somewhere; the sample as a whole holds those more often.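 Testing used 96-well plates and a 48-hour single-concentration exposure. Example: -40 means 40% of the starting cells died.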 Values without a mark were called inactive. Activity calls are given as the source filed them. How the source made its calls: active means growth percent below 10; inactive means the rest.

Test systems include SR leukemia; RPMI-8226 leukemia; OVCAR-5 ovarian; OVCAR-4 ovarian; SK-OV-3 ovarian; IGROV1 ovarian; OVCAR-3 ovarian; HS 578T breast; NCI/ADR-RES ovarian; T-47D breast; BT-549 breast; MDA-MB-435 melanoma; MCF7 breast; HCT-116 colon; HCC-2998 colon; KM12 colon; SW-620 colon; OVCAR-8 ovarian.
What all share (test): NCI-60 one-dose screen, 48 h (100 = growth as untreated, 0 = no growth, -100 = all killed)
What all share (conditions): 10 µM unless noted

For the compound `O=C1CSC(c2ccc(O)cc2)N1c1nnc(Cn2cnnc2)o1` (stereo unspecified), the growth is 3.17% (active) in the experiment with SR leukemia; 62% in the experiment with RPMI-8226 leukemia; 96.1% in the experiment on OVCAR-5 ovarian; 88.6% in the experiment with OVCAR-4 ovarian; 112% in the experiment on SK-OV-3 ovarian; 104% in the experiment with IGROV1 ovarian. For the same compound, the growth is 15.2% with OVCAR-3 ovarian; 64.7% in the experiment on HS 578T breast; 92.2% with NCI/ADR-RES ovarian; 92.3% in the experiment on T-47D breast; 55.8% in the experiment with BT-549 breast; -1.5% (active) with MDA-MB-435 melanoma. The growth was 84% with MCF7 breast, 93% in the experiment with HCT-116 colon and 112% with HCC-2998 colon.
Consider `Cc1ccc(C)c2c1C(=O)OC2=O`, for which the growth in the experiment with SR leukemia is 10.4%; in the experiment on RPMI-8226 leukemia, 109%; in the experiment with OVCAR-5 ovarian it was 90.6%; in the experiment with OVCAR-4 ovarian it was 109%; with SK-OV-3 ovarian, 95.2%; with IGROV1 ovarian, 92%. Also, the growth in the experiment with OVCAR-3 ovarian is 115%; in the experiment with HS 578T breast it was 114%; with NCI/ADR-RES ovarian, 98.1%; in the experiment with T-47D breast, 96.1%; in the experiment on BT-549 breast, 104%; with MDA-MB-435 melanoma it was 114%. The growth in the experiment on MCF7 breast was 93.5%; with HCT-116 colon it was 96.4%; with HCC-2998 colon, 118%; with KM12 colon it was 109%.
`O=C(c1ccccc1)c1ccc(Cl)c([N+](=O)[O-])c1`: the growth was -3.1% (active) in the experiment with SR leukemia; 82.3% in the experiment with RPMI-8226 leukemia; 99.1% with OVCAR-5 ovarian; 99.5% in the experiment on OVCAR-4 ovarian; 108% in the experiment on SK-OV-3 ovarian; 43.6% in the experiment with IGROV1 ovarian. In addition, the growth was 75.7% in the experiment on OVCAR-3 ovarian; 87.7% in the experiment on HS 578T breast; 108% with NCI/ADR-RES ovarian; 71.5% with T-47D breast; 106% with BT-549 breast; 89.5% with MDA-MB-435 melanoma. In addition, the growth is 16.8% in the experiment on SW-620 colon; 91.3% in the experiment on MCF7 breast; 45.2% in the experiment with HCT-116 colon; 88.4% with HCC-2998 colon; 106% with KM12 colon.
Regarding `O=C1CSC(c2ccccc2Cl)N1c1nnc(Cn2cnnc2)o1` (stereo unspecified), the growth was -23.1% (active) in the experiment with SR leukemia; 55.1% in the experiment on RPMI-8226 leukemia; 63% in the experiment on OVCAR-5 ovarian; 68.6% with OVCAR-4 ovarian; 49% in the experiment on SK-OV-3 ovarian; 74.7% with IGROV1 ovarian. Further, the growth is 44.1% with OVCAR-3 ovarian; 82.3% in the experiment on HS 578T breast; 8.38% (active) in the experiment on NCI/ADR-RES ovarian; 33.3% with T-47D breast; 60.6% in the experiment with BT-549 breast; -45.1% (active) in the experiment on MDA-MB-435 melanoma. Besides, the growth is 39.4% in the experiment on SW-620 colon; -8.09% (active) in the experiment on MCF7 breast; 13.3% with HCT-116 colon; 35.8% with HCC-2998 colon; 50.9% with KM12 colon.
As for `COc1cc(C(=O)/C=C/c2c(-c3ccc(F)cc3)nc3ncccn23)cc(OC)c1OC`, the growth with SR leukemia was 9.6% (active); in the experiment with RPMI-8226 leukemia, 11.3%; in the experiment on OVCAR-8 ovarian, 48.3%; in the experiment on OVCAR-4 ovarian, 46.5%; in the experiment on SK-OV-3 ovarian it was 63.9%; in the experiment with IGROV1 ovarian it was 47.8%. In addition, the growth in the experiment on OVCAR-3 ovarian is 19.1%; in the experiment with T-47D breast, 59.8%; in the experiment with BT-549 breast, 32.5%; with MDA-MB-435 melanoma, 11.9%; in the experiment with MCF7 breast, 10%; in the experiment with HCT-116 colon, 17.7%. For the same compound, the growth is 44.1% with HCC-2998 colon and 22.3% with KM12 colon.
On to `Cc1cc(NS(=O)(=O)c2ccccc2)c(OS(=O)(=O)c2ccccc2)cc1C`, for which the growth in the experiment on SR leukemia was 94.6%; in the experiment on RPMI-8226 leukemia, 84.1%; in the experiment with OVCAR-5 ovarian it was 114%; in the experiment on OVCAR-4 ovarian it was 106%; in the experiment on SK-OV-3 ovarian it was 108%; in the experiment on IGROV1 ovarian, 122%. In addition, the growth in the experiment with OVCAR-3 ovarian was 110%; with HS 578T breast, 101%; in the experiment on NCI/ADR-RES ovarian, 102%; with T-47D breast, 109%; in the experiment on MDA-MB-435 melanoma, 122%; in the experiment with SW-620 colon, 107%. Moreover, the growth with MCF7 breast is 93.7%; in the experiment on HCT-116 colon, 96.1%; with HCC-2998 colon, 106%; with KM12 colon, 107%.
On to `COc1cc(/C=C/C(=O)c2cccc(-n3cc(-c4ccccc4)[nH]c3=O)c2)cc(OC)c1OC`, for which the growth in the experiment on SR leukemia is -15.9% (active); in the experiment on RPMI-8226 leukemia, -39.4% (active); in the experiment on OVCAR-8 ovarian, 12.5%; with OVCAR-4 ovarian, -7.54% (active); in the experiment on SK-OV-3 ovarian it was 4.74% (active); in the experiment with IGROV1 ovarian, -23.8% (active). For the same compound, the growth in the experiment on OVCAR-3 ovarian is 6.35% (active); in the experiment on T-47D breast it was -6.56% (active); with BT-549 breast it was -13.1% (active); with MDA-MB-435 melanoma it was -3.32% (active); in the experiment with SW-620 colon, -29% (active); with MCF7 breast, -93.8% (active). The growth in the experiment on HCT-116 colon is -90.3% (active); in the experiment on HCC-2998 colon, -81.4% (active); with KM12 colon, -53.6% (active).
With `CCOC(=O)c1nnn(C(Cc2ccccc2Cl)C(=O)OCC)c1C` (stereo unspecified), the growth with SR leukemia is 93.7%; in the experiment with RPMI-8226 leukemia, 96.3%; in the experiment with OVCAR-5 ovarian, 106%; with OVCAR-4 ovarian, 104%; with SK-OV-3 ovarian it was 102%; in the experiment with IGROV1 ovarian, 112%. Besides, the growth with OVCAR-3 ovarian was 111%; with HS 578T breast, 94.3%; with NCI/ADR-RES ovarian, 107%; in the experiment with T-47D breast, 97.6%; in the experiment with BT-549 breast, 107%; in the experiment on MDA-MB-435 melanoma it was 105%. Further, the growth with SW-620 colon is 98%; in the experiment with MCF7 breast, 104%; in the experiment with HCT-116 colon it was 100%; in the experiment with HCC-2998 colon, 109%; in the experiment with KM12 colon, 102%.
Take `O=C(NCc1cn(Cc2cccc(Oc3ccccc3)c2)nn1)c1cccnc1NCc1ccc(Cl)cc1`: the growth with SR leukemia is 19.3%; in the experiment with RPMI-8226 leukemia, -9.55% (active); in the experiment on OVCAR-5 ovarian, 51.5%; in the experiment on OVCAR-4 ovarian, 43.8%; in the experiment with SK-OV-3 ovarian, 21.4%; with IGROV1 ovarian, 60.1%. Besides, the growth was 2.33% (active) in the experiment with OVCAR-3 ovarian; 23.8% in the experiment on HS 578T breast; 0.306% (active) in the experiment with NCI/ADR-RES ovarian; 31.9% in the experiment with T-47D breast; 41.1% with BT-549 breast; -2.51% (active) in the experiment with MDA-MB-435 melanoma. In addition, the growth is 36.9% with SW-620 colon, 14.9% in the experiment on MCF7 breast, 22.1% in the experiment on HCT-116 colon and 9.38% (active) in the experiment on HCC-2998 colon.
Turning to `Nc1ccc2c(S(=O)(=O)O)ccc(S(=O)(=O)O)c2c1`, the growth is 83.4% with SR leukemia; 95.7% with RPMI-8226 leukemia; 91.6% in the experiment on OVCAR-8 ovarian; 99.9% in the experiment with OVCAR-4 ovarian; 95.6% in the experiment with SK-OV-3 ovarian; 82.5% in the experiment on IGROV1 ovarian. Further, the growth is 82.5% with T-47D breast; 107% in the experiment on MDA-MB-435 melanoma; 106% with SW-620 colon; 93.1% in the experiment with MCF7 breast; 93.9% in the experiment on HCT-116 colon; 98.7% in the experiment on HCC-2998 colon. Further, the growth with KM12 colon was 110%.
